In the library only some 3.1% were active in any assay of this set; here they are far more common.
Rtt109 HAT inh: inhibitors of Candida albicans Rtt109/Vps75 histone acetyltransferase; Q5AAJ8; purified Rtt109/Vps75, ThioGlo CoA-SH fluorescence, 4 h; inhibition, % at 34.9 µM; 330,000 compounds, 0.16% hits; AID 540336;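 active = inhibition of at least 50% in every replicate; inconclusive = best replicate reaches 50% inhibition but some replicates fall short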
Target sequence (Q5AAJ8 whole entry, looked up): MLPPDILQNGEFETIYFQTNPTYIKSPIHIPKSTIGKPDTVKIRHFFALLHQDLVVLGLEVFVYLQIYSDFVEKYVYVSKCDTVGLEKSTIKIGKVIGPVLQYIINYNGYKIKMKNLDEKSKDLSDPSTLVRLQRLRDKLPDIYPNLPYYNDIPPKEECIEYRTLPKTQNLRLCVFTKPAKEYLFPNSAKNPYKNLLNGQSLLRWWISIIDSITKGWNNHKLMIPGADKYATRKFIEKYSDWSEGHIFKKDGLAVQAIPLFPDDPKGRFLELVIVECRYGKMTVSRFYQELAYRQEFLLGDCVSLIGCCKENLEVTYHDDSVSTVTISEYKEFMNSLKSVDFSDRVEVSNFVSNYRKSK
MITF act: activators of MITF-driven TRPM1 promoter activity in SK-MEL-5 cells; SK-MEL-5 TRPM1-promoter luciferase, 24 h; % of positive control, neutral wells = 0; activation, % at 12.5 µM; 300,000 compounds, 0.75% hits; AID 588334;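 active = mean activation of at least 80% with every replicate also reaching 80%; inconclusive = mean reaches 80% but some replicate falls short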
Wnt bcat act: activates Wnt/beta-catenin signaling in a reporter cell assay. activator, plate reader. activation, % at 9.35 µM. 300,000 compounds, 1.2% hits; in the data active = activation above about 30%, passing the limit was not always enough; inconclusive = no clear call, values can overlap the other calls
C2C12 statin: protects C2C12 myotubes from simvastatin toxicity; rescue of ATP level, % at 7.49 µM; ATP luminescence, 48 h; scaled: DMSO 0, geranylgeraniol control 100; AID 602340; 330,000 compounds, 0.78% hits;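 active = mean ATP rescue above about 67%, or every replicate alone reaching that limit, limit read from the data, passing the limit was not always enough; inconclusive = no clear call, values can overlap the other calls; inactive = mean under the limit and some replicate under it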;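 note: myotubes were challenged with 10 µM simvastatin during compound exposure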
esBAF inh: SWI/SNF esBAF complex inhibition | 350,000 compounds, 2% hits | reporter increase, % at 12.5 µM | mouse ES cells, Bmi1-luciferase knock-in reporter, 24 h; 100% = twice the neutral-well signal; in the data active = activation above about 40%; inconclusive = no clear call, values can overlap the other calls;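 note: a rise in the Bmi1 reporter signal indicates esBAF inhibition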
Each line names hits and unclear results; the compound was inactive in the other large screens.

COc1ccc(Br)cc1CNC(=O)c1ccc2c(c1)N(C)CCS2	none
Cc1ccc(Nc2ncnc3ccccc23)cc1	MITF act inconclusive, esBAF inh 46.3 (no result: Rtt109 HAT inh, Wnt bcat act)
CCC[C@H]1COCCS(=O)(=O)N1Cc1ccccc1F	C2C12 statin 79
Cc1ccccc1-c1nnc(-c2ccc(Br)cc2)o1	Wnt bcat act 44, esBAF inh 69 (no result: MITF act)
O=C(CCN1Cc2ccccc2C1)c1ccc2c(c1)OCCO2	Rtt109 HAT inh 100.0 (no result: Wnt bcat act)
COc1ccc(C(=O)COC(=O)c2sccc2C)cc1OC	MITF act 103, Wnt bcat act 45, esBAF inh 91
Cc1ccc(C2OC(=O)c3ccccc32)cc1 (stereo not given)	C2C12 statin 133
Cc1ccc(SCC(=O)Nc2cccc(C(=O)NC(C)(C)C)c2)cc1	none (no result: Wnt bcat act)
C[C@@H](CO)NC(=O)c1ccc2c3n(nc2c1)-c1ccccc1CO3	none
Cc1ccc(-c2cnc3c(c2)C(=O)N([C@@H](C)CO)C[C@H](C)[C@@H](CN(C)C(=O)Cc2ccccc2)O3)cc1	none (no result: Rtt109 HAT inh, MITF act, Wnt bcat act)
CCC(=O)N(C)C[C@H]1Oc2cc(-c3ccccc3)ccc2S(=O)(=O)N([C@@H](C)CO)C[C@H]1C	none (no result: Rtt109 HAT inh, MITF act, Wnt bcat act)
O=C(NCC(=O)N(Cc1ccccc1)C(C(=O)NC1CCCCC1)c1ccco1)c1ccco1 (stereo not given)	C2C12 statin 110 (no result: Wnt bcat act)
Cc1ccc(C(=O)c2cnc3cc4c(cc3c2S(=O)(=O)c2ccccc2)OCCO4)cc1	esBAF inh 118
COC(=O)C[C@H]1C=C[C@@H](NS(=O)(=O)c2ccccc2F)[C@@H](CO)O1	none (no result: Rtt109 HAT inh, MITF act, Wnt bcat act)
Cc1cc(Cl)ccc1OCC(=O)OCC(=O)Nc1cccnc1Cl	none
Cc1ccc(S(=O)(=O)Nc2ccc3c(c2)CC(=O)N([C@H](C)CO)C[C@H](C)[C@@H](CN(C)Cc2ccc(C(F)(F)F)cc2)O3)cc1	C2C12 statin 115 (no result: Rtt109 HAT inh, MITF act, Wnt bcat act)
Cc1ccc(OCC(=O)Nc2ccccc2F)cc1C	MITF act 106.6, Wnt bcat act 43.4 (no result: C2C12 statin, esBAF inh)
O=C(Nc1nc2ccc(F)cc2s1)C1CCCO1 (stereo not given)	MITF act 112.2, esBAF inh 98.6 (no result: Wnt bcat act)
COc1cccc(-c2cc3onc(-c4ccccc4)c3c(=O)n2C)c1	Wnt bcat act 38
COc1ccc(NC(=O)N(C)C[C@H]2OCCCC[C@@H](C)Oc3ccc(NS(=O)(=O)c4c(C)noc4C)cc3C(=O)N([C@@H](C)CO)C[C@H]2C)cc1	none (no result: Rtt109 HAT inh, MITF act, Wnt bcat act)
Cc1noc(C)c1S(=O)(=O)Nc1ccc2c(c1)C(=O)N([C@@H](C)CO)C[C@@H](C)[C@@H](CN(C)Cc1ccc(Cl)c(Cl)c1)OCCCC[C@@H](C)O2	none (no result: Rtt109 HAT inh, MITF act, Wnt bcat act)
O=C(NCc1ccncc1)c1ccc2nc(Cc3ccccc3F)oc2c1	none
Cc1ccc(CSc2ccc(-c3cccs3)nn2)cc1	MITF act 109 (no result: Wnt bcat act, C2C12 statin, esBAF inh)
COc1ccc2c(c1)CC/C(=C\C=C\c1ccccc1)C2=O	Wnt bcat act 31, esBAF inh inconclusive (no result: MITF act)
C[C@@H]1CCCCO[C@@H](CN(C)C(=O)C2CCCCC2)[C@H](C)CN([C@@H](C)CO)C(=O)c2cc(NC(=O)c3ccncc3)ccc2O1	C2C12 statin 95 (no result: Rtt109 HAT inh, MITF act, Wnt bcat act)
O=C(Nc1ccccc1Cl)NC1(C(=O)N2CCCCC2)CCCCC1	C2C12 statin 101.1 (no result: Wnt bcat act)
CC(C)(C)C(=O)OCc1nc(-c2ccc(F)cc2)cs1	MITF act 110, esBAF inh inconclusive
c1ccc(-c2nn3c(-c4ccccc4)nnc3s2)cc1	none (no result: MITF act, Wnt bcat act)
Cc1ccccc1OCC(=O)Nc1ccc2c(c1)OCO2	none
CC(=O)Cn1cnc2sc(-c3ccccc3)cc2c1=O	MITF act 88, Wnt bcat act 37 (no result: C2C12 statin, esBAF inh)
CCOc1ccccc1C(=O)n1nc(C)cc1C	C2C12 statin 114.4 (no result: Wnt bcat act)
Cc1ccc(-n2c(C)cc(C(=O)CSc3nnnn3C)c2C)cc1	Wnt bcat act 63
N#C/C(C(=O)NCc1ccccc1)=C1/N=C(NC(=O)c2ccco2)c2ccccc21	esBAF inh 47.2
CC(=O)N(C)c1ccc(NC(=O)c2ccco2)cc1	Wnt bcat act 35
Cc1cnn(C(=S)NCCc2ccccc2)c1	esBAF inh 46 (no result: MITF act, Wnt bcat act)
Cc1nc2n(n1)C(c1ccccc1)C1=C(CC(c3ccco3)CC1=O)N2 (stereo not given)	none
Cc1ccc(OCC(=O)Nc2ccccc2F)cc1	Wnt bcat act 41.3 (no result: MITF act, C2C12 statin, esBAF inh)
O=C(N/N=C/c1ccc(F)cc1)c1ccc(Br)cc1	none
C[C@H]1CN([C@@H](C)CO)C(=O)c2cc(C3=CCCCC3)cnc2O[C@@H]1CN(C)Cc1cccnc1	none (no result: Rtt109 HAT inh, MITF act, Wnt bcat act)
C[C@@H]1CCCCO[C@H](CN(C)C(=O)CCC(F)(F)F)[C@H](C)CN([C@H](C)CO)C(=O)c2cc(NS(=O)(=O)c3cn(C)cn3)ccc2O1	none (no result: Rtt109 HAT inh, MITF act, Wnt bcat act, C2C12 statin)
N#CC(=C1Nc2ccccc2N1)S(=O)(=O)c1ccccc1	C2C12 statin 108
COC(=O)c1nn(-c2ccc(C)cc2)c2nnc(Cc3ccccc3)c(=O)n12	Wnt bcat act 37 (no result: C2C12 statin, esBAF inh)
C[C@@H]1CN([C@H](C)CO)C(=O)c2cc(-c3ccncc3)cnc2O[C@H]1CN(C)C(=O)NC1CCCC1	none (no result: Rtt109 HAT inh, MITF act, Wnt bcat act)
CCn1cc(SCC(=O)Nc2cc(C)on2)c2ccccc21	none

Screening results deposited in PubChem by Broad Institute.
